Data taken from the supplement of paper PMC10981050.
Several values for one entry are separate records, joined by “and”; a condition that tells them apart may be missing. Equal values may be shown once. Where a name gives a salt, the structure may show the parent alone.

Tests used:
Assay in all cases: cell viability relative to vehicle control; higher = less cytotoxic
Conditions in all cases: 10 µM
K562 = test system: K562
Summary of the method: (§1)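 CRISPR-edited SRSF2 P95 mutant and isogenic wild-type clones of four leukaemia lines were screened against Selleck bioactive, kinase and epigenetic probe libraries, with identity-inconsistent compounds removed. Compounds were acoustically dispensed into 384-well plates at a single 10 µM dose, with 2000 cells in 50 µL medium per well. After 48 h, supernatant was removed and CellTiter-Glo luminescence was read. Viability was expressed as percent of the on-plate DMSO vehicle control, analysed in Genedata Screener.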

MARIMO = test system: MARIMO
Summary of the method: as §1

MOLM14 = test system: MOLM14
Summary of the method: as §1

OCI-AML2 = test system: OCI-AML2
Summary of the method: as §1

Row | SMILES | cell viability (K562; SRSF2 genotype: SRSF2 P95H/wt) | cell viability (K562; SRSF2 genotype: SRSF2 wt/wt) [%] | cell viability (MARIMO; SRSF2 genotype: SRSF2 P95H/wt) [%] | cell viability (MARIMO; SRSF2 genotype: SRSF2 wt/wt) [%] | cell viability (MOLM14; SRSF2 genotype: SRSF2 P95H/wt) [%] | cell viability (MOLM14; SRSF2 genotype: SRSF2 wt/wt) [%] | cell viability (OCI-AML2; SRSF2 genotype: P95H/wt) [%] | cell viability (OCI-AML2; SRSF2 genotype: wt/wt) [%]
1 | C=CC(=O)Nc1cc(Nc2nccc(-c3cn(C)c4ccccc34)n2)c(OC)cc1N(C)CCN(C)C | 1.58% and 2.37% | 3.2 | 1.11 | 1.36 | 0.38 | 0.44 | 0.32 | 0.41
2 | CN1CCN(c2ccc3nc(-c4c(N)c5c(F)cccc5[nH]c4=O)[nH]c3c2)CC1 [Dovitinib Dilactic acid (TKI258 Dilactic aci] | 6.48% and 13.2% | 8.9 | 10.8 | 12.8 | 0.16 | 0.07 | 0.15 | 0.51
3 | CC(C)(O)CNc1ncc(-c2ccnc(Nc3ccnc(Cl)c3)n2)c(CC2CC2)n1 | 41.9% and 40.5% | 36.9 | 39.5 | 41.2 | 8.93 | 9.79 | 5.49 | 12.8
4 | O=C(/C=C/c1ccc2ccccc2n1)c1ccncc1 | 6.76% and 0.53% | 0.42 | 0.28 | 0.4 | 0.4 | 0.45 | 0.31 | 0.36
5 | CCN(Cc1ccncc1)C(=O)C(CO)c1ccccc1 (stereo unspecified) [Tropicamide] | 102% and 103% | 108 | 107 | 103 | 97.7 | 106 | 109 | 116
6 | O=C(/C=C\n1cnc(-c2cc(C(F)(F)F)cc(C(F)(F)F)c2)n1)NNc1ccccn1 [Verdinexor (KPT-335)] | 11.8% and 21.6% | 14.7 | 24.4 | 22.1 | 2.16 | 1.01 | 4.7 | 9.56
7 | CCOC(=O)C1=C(C)NC(C)=C(C(=O)OCC)C1 [Diludine] | 99.6% and 92.2% | 104 | 94.3 | 99.7 | 104 | 99.3 | 99.3 | 93.9
8 | O=C1c2ccccc2C(=O)c2c1ccc(O)c2O [Alizarin] | 101% and 104% | 101 | 103 | 99.5 | 97 | 102 | 101 | 93
9 | Cc1cn([C@H]2C[C@H](O)[C@@H](CO)O2)c(=O)[nH]c1=O [Thymidine] | 98.3% and 88% | 98.2 | 96.6 | 102 | 92.5 | 99.7 | 91.8 | 99.9
10 | C[C@@H](N)c1ccc(C(=O)Nc2ccnc3[nH]ccc23)cc1 | 90.4% and 107% | 105 | 65.8 | 78 | 31.2 | 41.1 | 19.1 | 32.1
11 | CCOC(=O)c1cc(O)c(O)c(O)c1 [Ethyl gallate] | 98.4% and 88.5% | 87.8 | 72.1 | 88.3 | 78.5 | 87.2 | 80.6 | 86.8
12 | CC(C)[N+]1(C)[C@@H]2CC[C@H]1C[C@@H](OC(=O)C(CO)c1ccccc1)C2 (stereo partly specified) [Ipratropium bromide] | 113% and 109% | 105 | 99.5 | 105 | 99.8 | 105 | 99.1 | 118
13 | O=C(Nc1ccc(Oc2ccc(Cl)cc2)c(Cl)c1)c1cc(I)cc(I)c1O [Rafoxanide] | 85.2% and 95.8% | 97.9 | 101 | 111 | 80.4 | 108 | 105 | 101
14 | COc1c(C)c2c(c(O)c1C/C=C(\C)CCC(=O)O)C(=O)OC2 [Mycophenolic acid] | 49.9% and 48.3% | 43.2 | 42.2 | 41.6 | 10.9 | 3.65 | 13.9 | 13
15 | S=c1nc[nH]c2nc[nH]c12 [6-Mercaptopurine (6-MP) Monohydrate] | 70.9% and 60.5% | 39.7 | 104 | 96.8 | 87.4 | 71.8 | 103 | 94.1
16 | C=CC(=O)N1CC(=Cc2ccc([N+](=O)[O-])cc2)C(=O)C(=Cc2ccc([N+](=O)[O-])cc2)C1 | 15.9% and 2.27% | 9.63 | 3.16 | 1.15 | 0.72 | 0.74 | 2.08 | 1.27
17 | OC(CNCC(O)C1CCc2cc(F)ccc2O1)C1CCc2cc(F)ccc2O1 (stereo unspecified) [Nebivolol HCl] | 61.4% and 73% | 80.7 | 60.4 | 60.5 | 58.6 | 62.5 | 50.6 | 61.5
18 | OC[C@@H](O)[C@@H](O)[C@H](O)[C@H](O)CO [D-Mannitol (Osmitrol)] | 98% and 97.7% | 106 | 107 | 116 | 107 | 109 | 97 | 100
19 | CN(C)C(=O)c1cc2cnc(Nc3ccc(N4CCNCC4)cn3)nc2n1C1CCCC1 [Ribociclib (LEE011)] | 96.4% and 111% | 110 | 68 | 64.7 | 54.2 | 46 | 62 | 57
20 | Nc1ccc(C(=O)NCC(=O)O)cc1 [4-Aminohippuric Acid] | 97.6% and 98.4% | 98.2 | 92.9 | 102 | 95.7 | 97.4 | 92.8 | 103
21 | C#CCC(Cc1cnc2nc(N)nc(N)c2n1)c1ccc(C(=O)N[C@@H](CCC(=O)O)C(=O)O)cc1 (stereo partly specified) [Pralatrexate(Folotyn)] | 98.1% and 106% | 45.8 | 109 | 108 | 102 | 73.9 | 98.6 | 104

Row | SMILES | cell viability (K562; SRSF2 genotype: SRSF2 P95H/wt) | cell viability (K562; SRSF2 genotype: SRSF2 wt/wt) [%] | cell viability (MARIMO; SRSF2 genotype: SRSF2 P95H/wt) [%] | cell viability (MARIMO; SRSF2 genotype: SRSF2 wt/wt) [%] | cell viability (MOLM14; SRSF2 genotype: SRSF2 P95H/wt) [%] | cell viability (MOLM14; SRSF2 genotype: SRSF2 wt/wt) [%] | cell viability (OCI-AML2; SRSF2 genotype: P95H/wt) [%] | cell viability (OCI-AML2; SRSF2 genotype: wt/wt) [%]
22 | CNS(=O)(=O)C[C@H]1CC[C@H](N(C)c2[nH]cnc3nccc2-3)CC1 [Oclacitinib maleate] | 95.6% and 99.2% | 103 | 95.5 | 102 | 55.9 | 73 | 77.5 | 72.5
23 | Cn1sc(=O)n(Cc2ccccc2)c1=O | 0.36% and 9.05% | 0.35 | 0.8 | 0.14 | 0.12 | 0.54 | 0.07 | 0.09
24 | NC(=O)c1cccc2cn(-c3ccc(C4CCCNC4)cc3)nc12 (stereo unspecified) [MK-4827(Niraparib)] | 102% and 104% | 86.9 | 40.9 | 57.4 | 25.2 | 8.96 | 45.3 | 51.5
25 | Clc1cccc(Cl)c1NC1=NCCN1 [Clonidine hydrochloride (Catapres)] | 98.5% and 103% | 105 | 110 | 113 | 89.2 | 103 | 115 | 101
26 | Clc1cccc(CN=C2Nc3ccccc3NC23CCNCC3)c1 [Liproxstatin-1] | 68.8% and 75.6% | 70 | 73 | 70.1 | 68.9 | 80.1 | 93.5 | 71.5
27 | O=C1C(=O)N(Cc2ccc(Cl)c(Cl)c2)c2ccccc21 [Apoptosis Activator 2] | 62.4% and 47.9% | 37.7 | 25.5 | 33.1 | 3.92 | 1.81 | 32 | 13.7
28 | COc1cc(OC)c2c(=O)[nH]c(-c3cc(C)c(OCCO)c(C)c3)nc2c1 | 81.8% and 87.1% | 87.5 | 80.1 | 71.1 | 77.8 | 81.3 | 79 | 86
29 | CCOc1ccc(NC(C)=O)cc1 [Phenacetin] | 98.6% and 97.2% | 91.5 | 89.6 | 92.5 | 98.4 | 95.8 | 88.3 | 93.4
30 | COc1cc2c(Nc3ccc(NC(=O)c4ccccc4)cc3)ncnc2cc1OCCCN1CCOCC1 | 67.2% and 92% | 79.4 | 62.5 | 72 | 17.9 | 10.3 | 16.4 | 22.1
31 | Cc1cc(Nc2cc(N3CCN(C)CC3)nc(Sc3ccc(NC(=O)C4CC4)cc3)n2)n[nH]1 [VX-680 (MK-0457, Tozasertib)] | 16.4% and 18.7% | 14.8 | 53.6 | 38 | 6.03 | 9.53 | 14.4 | 19.3
32 | C#C[C@]1(O)CC[C@H]2[C@@H]3CCC4=CC(=O)CC[C@@H]4[C@H]3CC[C@@]21C [Norethindrone (Norethisterone)] | 103% and 101% | 100 | 101 | 116 | 98.3 | 106 | 107 | 111
33 | COCCCOc1cc(C[C@@H](C[C@H](N)[C@@H](O)C[C@H](C(=O)NCC(C)(C)C(N)=O)C(C)C)C(C)C)ccc1OC [Aliskiren Hemifumarate] | 104% and 99.9% | 95.5 | 92.3 | 101 | 91.8 | 98.7 | 92.5 | 106
34 | C=CC[C@@H]1/C=C(\C)C[C@H](C)C[C@H](OC)[C@H]2O[C@@](O)(C(=O)C(=O)N3CCCC[C@H]3C(=O)O[C@H](/C(C)=C/[C@@H]3CC[C@@H](O)[C@H](OC)C3)[C@H](C)[C@@H](O)CC1=O)[C@H](C)C[C@@H]2OC [Tacrolimus (FK506)] | 90.3% and 93.4% | 84.9 | 94.3 | 97.2 | 92.2 | 96.3 | 91.4 | 98.2
35 | O=C(Nc1cnn2ccc(N3CCC[C@@H]3c3cc(F)ccc3F)nc12)N1CC[C@H](O)C1 [LOXO-101(sulfate)] | 104% and 105% | 104 | 113 | 118 | 97.6 | 104 | 98.2 | 104
36 | O=C1/C(=C/c2cccs2)CC/C1=C\c1cccs1 | 99.2% and 106% | 110 | 96.2 | 104 | 105 | 99.2 | 109 | 86
37 | O=C(O)COCCN1CCN([C@H](c2ccccc2)c2ccc(Cl)cc2)CC1 [Levocetirizine Dihydrochloride] | 99% and 88.4% | 101 | 93.2 | 107 | 92.4 | 99.3 | 91.7 | 103
38 | COc1cc(O)c(C(=O)Nc2nc(C(=O)NCCN(C(C)C)C(C)C)cs2)cc1OC [Acotiamide] | 101% and 97.3% | 107 | 98 | 108 | 97.5 | 106 | 94.1 | 101
39 | COc1cc(OC2CCN(C)CC2)ccc1Nc1ncc2c(n1)n(C1CCCC1)c(=O)n2C | 81.2% and 76.4% | 78.1 | 44.7 | 38.6 | 10.8 | 14 | 4.89 | 13.5
40 | CC1=C(C(=O)OC2CCCCC2)C(c2ccc([N+](=O)[O-])cc2)C2=C(CC(C)(C)CC2=O)N1 (stereo unspecified) | 30.9% and 13.9% | 47.4 | 84.3 | 66 | 10.5 | 13.7 | 52.6 | 43.5
41 | O=S(=O)(O)Oc1ccc(C(c2ccc(OS(=O)(=O)O)cc2)c2ccccn2)cc1 [Sodium Picosulfate] | 103% and 102% | 108 | 106 | 112 | 103 | 104 | 104 | 101
42 | CC(C)(C)OC(=O)N[C@H]1CCCCC/C=C\[C@@H]2C[C@@]2(C(=O)NS(=O)(=O)C2CC2)NC(=O)[C@@H]2C[C@@H](OC(=O)N3Cc4cccc(F)c4C3)CN2C1=O [Danoprevir (ITMN-191)] | 97.7% and 108% | 98.9 | 106 | 106 | 96.8 | 101 | 123 | 108
